# tim23-1 inh – tim23-1 yeast growth inhibition; S. cerevisiae tim23-1 growth, BacTiter-Glo luminescence, 24 h; inhibition, % at 20 µM; 1.3% of 330,000 active; AID 463212;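 active means growth inhibition of the mutant yeast at or above 50%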;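 further: temperature-sensitive mutant grown at 25 °C; plate controls were DMSO-treated mutant yeast for no effect and medium wells lacking yeast for full effect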
# SKKanGAS inh – blocks kanamycin growth of S. pyogenes SKKanGAS strain | inhibition, % at 7.5 µM | AID 1662 | 1.3% of 300,000 active | BacTiter-Glo, 6 h;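 active means mean replicate score, as percent of positive control median, at least 50; inconclusive means mean below 50 but one replicate at or above 50; inactive means mean and every replicate below 50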;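 further: strain carries kanamycin resistance gene driven by streptokinase promoter and grows in 40 µg/ml kanamycin; loss of luminescence reflects streptokinase promoter inhibition or plain growth inhibition; 0% = median of DMSO wells and 100% = positive control at its reference dose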
# TIM10 inh – inhibits growth of TIM10 yeast strain; S. cerevisiae TIM10 strain growth, BacTiter-Glo luminescence, 24 h; inhibition, % at 10 µM; 1.4% of 330,000 active;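 active means inhibition of 40% or more at the single tested concentration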;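 further: wild-type TIM10 isogenic control strain grown at permissive 25 °C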
# NALP1 yeast inh – inhibitors of NALP1 inflammasome in yeast | 0.61% of 280,000 active | S. cerevisiae NALP1/ASC/caspase-1 growth, X-gal OD620, 72 h | AID 2071 | inhibition, % at 10 µM; in the data active means inhibition mostly above about 24%, no sharp cut-off; inactive means mostly below about 32%
# NALP3 yeast inh – NALP3 inhibition in yeast; 0.39% of 330,000 active; inhibition, % at 10 µM; Yeast reconstituted NLRP3/ASC/caspase-1, beta-gal luminescence, 24 h;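 active means inhibition of 50% or more; inactive means inhibition below 50%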;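 further: plate controls were induced DMSO wells for no effect and uninduced yeast grown without galactose for full effect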
# tim10-1 inh – inhibits growth of tim10-1 mutant yeast | inhibition, % at 20 µM | 2.2% of 330,000 active | S. cerevisiae tim10-1 ts strain growth, BacTiter-Glo, 24 h;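 active means inhibition of at least 40%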;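 further: mutant grown at 25 °C; 0% = DMSO wells with yeast and 100% = wells holding no yeast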
# tim10-1 conf – confirmation of tim10-1 mutant yeast growth inhibitors; 56% of 7,400 active; AID 463213; shares compounds with tim10-1 inh; S. cerevisiae tim10-1 ts strain growth, BacTiter-Glo, 24 h; inhibition, % at 20 µM;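 active means inhibition of yeast growth at or above a set limit in either of two repeat tests at 20 µM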;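 further: tim10-1 mutant grown at permissive 25 °C to find synthetic lethal compounds; 0% = DMSO yeast wells and 100% = medium wells without yeast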
# * hit, by the source's call; ? = inconclusive; . = no result shown. Only some compounds are listed: those with a hit (about 4.9% of all), similar ones and a draw of the others.
SMILES,tim23-1 inh,SKKanGAS inh,TIM10 inh,NALP1 yeast inh,NALP3 yeast inh,tim10-1 inh,tim10-1 conf
C[C@H](CO)N1C[C@H](C)[C@@H](CN(C)CC2CCCCC2)Oc2c(NS(=O)(=O)c3ccc(F)cc3)cccc2C1=O,-0.8,.,-2.8,.,1.4,0.9,.
CCOc1ccccc1NC(=O)NNS(=O)(=O)c1cc(OC)ccc1OC,0.5,-2.0,6.9,8.0,8.0,6.6,.
CN(C)c1ccnc(Oc2ccccc2)c1C#N,.,.,.,1.4,.,.,.
S=C(NCCC(c1ccccc1)c1ccccc1)Nc1cccc(Cl)c1,32.4,101.7*,33.2,2.8,30.3,40.1*,17.4
CC(=O)c1ccc(N2CCN(C(=O)c3cc4c(s3)CCCC4)CC2)cc1,34.5,0.2,13.0,17.1,28.1,46.9*,29.7
Cc1cccc(N2CCN(CC(=O)Nc3ccc(S(=O)(=O)N4CCOCC4)cc3)CC2)c1C,23.3,6.5,21.8,17.9,17.0,41.3*,19.1
COc1ccccc1N1CCN(C(=O)c2ccc3c(=O)n(Cc4ccc5c(c4)OCO5)c(=O)[nH]c3c2)CC1,-8.4,14.5,-0.8,-3.4,11.7,-5.4,.
C=COC(=O)CSc1snc(SCC(=O)OC)c1C#N,31.3,-4.5,13.8,9.1,16.2,43.1*,6.6
CC1CCCC(NC(=O)c2ccc(F)c(S(=O)(=O)N3CCOCC3)c2)C1C (stereo not given),5.4,-1.4,-4.7,.,13.6,16.1,.
COc1ccc(-c2ccc(SCC(=O)Nc3nnc(C)s3)nn2)cc1,-2.3,-24.0,-4.7,13.1,12.2,-11.4,.
O=C(Cn1cnc2c(OCc3ccccc3)ncnc21)NCCCc1ccccc1,-6.5,.,-3.1,.,11.9,-3.0,.
CC(C)C(=O)N1CCC2(CC1)Oc1ccc(Cl)cc1C(=O)C21CC(c2ccccc2)=NO1 (stereo not given),3.2,17.0,-9.4,7.3,11.2,53.4*,29.9
Cc1cccc(OCC(=O)Nc2ccc(N3CCN(C(=O)c4ccco4)CC3)cc2)c1,17.3,1.7,9.2,0.7,28.4,14.8,.
CN(C)c1ccc(/C=C/C=C2/SC(=S)N(c3ccccc3)C2=O)cc1,45.6,24.6,35.8,3.4,14.7,43.6*,29.4*
CCN1CCc2c(sc(NC(=O)Nc3ccc(Cl)c(Cl)c3)c2C(N)=O)C1,.,.,.,34.3,.,.,.
O=C(C1CCN(C2CC(=O)N(c3ccc(Cl)cc3)C2=O)CC1)N1CCOCC1 (stereo not given),19.7,-7.4,11.9,19.1,27.7,39.4,.
Cc1nc2ccccc2c2oc(C(=O)NCC3COc4ccccc4O3)cc12 (stereo not given),29.8,14.1,5.5,16.7,24.0,40.6*,9.6
CCCC(=O)Nc1ccc(C(=O)/C=C/c2ccc(SC)cc2)cc1,41.7,14.7,28.9,-0.2,9.3,44.8*,33.9*
O=[N+]([O-])c1ccc(C2CN=C(Nc3ccccc3)S2)cc1 (stereo not given),14.3,17.0,6.3,2.5,25.7,-23.4,.
COc1ccc(S(=O)(=O)N2CCOCC2)cc1NC(=O)c1cc(C)oc1C,7.7,.,10.5,.,11.7,6.3,.
COc1ccccc1NC(=S)NC(=O)C(C)(C)C,22.6,0.5,18.2,18.7,18.8,49.5*,17.4
CC(=O)Nc1ccc(S(=O)(=O)N2CCSC2c2ccco2)cc1 (stereo not given),7.3,-3.6,13.4,14.4,-6.5,11.8,.
COc1ccc(C(=O)OCC(=O)Nc2cc(C)on2)c(OC)c1OC,7.0,0.7,-2.9,6.4,-0.5,85.3*,-6.5
COc1cc(-c2csc(NC3CCCCC3)n2)cc(OC)c1OC,28.3,-0.4,18.4,3.7,15.4,16.0,.
COc1ccc(-c2oc3ccc(-c4cc(OC)c(OC)c(OC)c4)cc3c2C#Cc2ccccn2)cc1,1.8,.,3.1,.,1.7,5.2,.
SMILES,tim23-1 inh,SKKanGAS inh,TIM10 inh,NALP1 yeast inh,NALP3 yeast inh,tim10-1 inh,tim10-1 conf
Cc1cccc(-n2ncc3c(NCc4cccnc4)ncnc32)c1,-14.0,-8.1,4.1,8.3,21.2,-3.1,.
CCCn1c(SCC(=O)NNC(=O)c2ccc(OC)cc2)nnc1C(C)C,-6.8,14.7,9.1,29.8,4.7,-36.3,.
Cc1cc(C)n2nc(-c3cccc(Br)c3)cc2n1,32.2,-4.5,3.2,23.8,49.4,27.9,.
CSCCC(NC(=O)c1ccccc1Br)C(=O)NC(C)CCc1ccccc1 (stereo not given),0.7,4.2,4.5,12.2,-3.3,76.4*,-0.1
COc1ccc(NC(=O)c2nn(C)c3c2CS(=O)(=O)c2ccccc2-3)cc1,5.3,-0.4,-8.9,8.6,1.5,24.8,.
CSc1cccc(NC(=S)N2CCC(c3ccccc3)C2)c1 (stereo not given),33.6,3.8,30.6,-21.7,33.5,47.7*,28.2
Cc1coc(C)c1C(=O)CC1(O)C(=O)N(CCc2ccccc2)c2ccccc21 (stereo not given),27.4,5.6,4.1,-3.0,15.3,43.9*,33.5*
COc1ccc(OCC(=O)Nc2ccc(S(=O)(=O)N3CCCCC3)cc2)cc1,43.3,-7.8,28.0,0.1,7.0,44.9*,51.8*
CCC/C=N/NC(=O)c1[nH]c2c([N+](=O)[O-])cccc2c1C,11.5,-4.0,31.9,16.1,6.2,41.4*,20.3
NS(=O)(=O)c1ccc(N2N=C(c3ccccc3)CC2c2cccc(F)c2)cc1 (stereo not given),.,17.7,.,21.3,.,.,.
O=C(CCNC(=O)c1ccc([N+](=O)[O-])cc1)Nc1ccccc1N1CCCCC1,20.1,-4.4,-8.7,.,25.9,8.9,.
CCCN(CC(=O)Nc1ccccc1C)C(=O)C1CCN(S(=O)(=O)c2ccccc2C(F)(F)F)CC1,13.0,-2.8,9.2,.,4.3,20.9,.
COc1cccc(/C=N/NC(=O)c2ccc([N+](=O)[O-])cc2Cl)c1O,47.6,13.4,15.7,9.3,28.9,17.5,.
COc1ccc(Cl)cc1C(=O)Nc1ccncc1,22.4,-7.1,4.3,14.5,28.7,7.1,.
Cc1ccccc1SCC(=O)Nc1cc(C(F)(F)F)ccc1N1CCOCC1,34.6,-1.9,22.6,.,10.5,44.1*,34.4*
Nc1c(N2CCN(c3ccccc3)CC2)c2ccccc2oc1=O,27.5,-7.4,11.5,17.2,4.1,49.4*,27.4*
CNC(=O)c1ccsc1NC(=O)c1ccc(Cl)s1,49.1,3.0,21.1,2.1,13.5,43.7*,31.9*
O=S(=O)(c1ccccc1)N1CCC(n2cnc3ccccc32)CC1,7.8,1.7,6.8,2.8,9.4,13.1,.
C/C(CC1CC(C)OC1=O)=N\NC(N)=S (stereo not given),-0.7,-2.7,7.7,11.0,-2.3,2.8,.
Cc1ccc2nc(Nc3ccc(F)cc3)c3nncn3c2c1,36.7,-6.3,28.5,7.4,21.0,1.4,.
Cc1ccc(C(=O)N2CCC3(CC2)Oc2ccc(F)cc2C(=O)C32CC(c3ccc(Cl)cc3)=NO2)s1 (stereo not given),0.3,5.2,-6.1,12.7,16.4,50.8*,32.8*
N#Cc1ccccc1S(=O)(=O)N1CCN(C(=O)c2cc3c(s2)CCC3)CC1,12.7,.,5.4,.,3.9,26.4,.
CCC1CCCCN1Cc1cc(OC)c(O)c([N+](=O)[O-])c1 (stereo not given),-0.9,-2.7,3.7,9.9,-73.0,43.2*,13.6
CCOC(=O)c1cnc(-n2nc(C)cc2C)nc1NCCO,-12.0,1.9,10.4,26.9,11.9,13.3,.

# Screening results: PubChem BioAssay, several laboratories
